# About 83,000 compounds went through this panel and 20% of them were active in at least one assay; those are over-represented in the sample as a whole.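 Method: cells in 96-well plates; compound added at one concentration; 48 h incubation; percent growth measured; values under 10 scored active.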 Calls of active or inactive are those of the source.
# Tested on: SF-295 CNS
# Assay: NCI-60 one-dose screen, 48 h (100 = growth as untreated, 0 = no growth, -100 = all killed)
# Conditions: 10 µM
row,Compound,growth
1,O=C(CSc1nnc(-c2ccc3nc(-c4ccccc4)[nH]c3c2)o1)Nc1ccc(Br)cc1,74.3% (inactive)
2,O=C(CNc1nc(-c2ccccc2)cs1)Nc1ccccc1,-1.92% (active)
3,O=C(/C=C/Nc1ccc(F)cc1F)c1ccc2c(c1)Nc1ccccc1S2,65.3% (inactive)
4,COc1cc(Cn2c(C(F)(F)F)cc3c(Cl)ncnc32)ccn1,95% (inactive)
5,COc1ccc(-c2cc(C(=O)N=Nc3c(O)[nH]c4ccc(F)cc34)c3ccccc3n2)cc1,104% (inactive)
6,O=C(Nc1ccccc1)Nc1nc2ccccc2s1,82.3% (inactive)
7,O=C(CSc1nnc(-c2ccc3nc(-c4ccccc4)[nH]c3c2)o1)Nc1ccc(Cl)cc1,-14.9% (active)
8,CCOc1ccc(Nc2nc3ccccc3nc2Nc2ccc(OCC)cc2)cc1,43.3% (inactive)
9,CNC(=O)c1cc(-c2ccc(NC(=O)Nc3ccc(C)cc3)cc2)nc2cccnc12,95.6% (inactive)
10,NC(=Nc1ccc(OCCCCCCCCn2ccnn2)cc1)c1ccccc1,10.1% (inactive)
11,Cc1ccc(C(=O)Nc2ccc(-n3c(C)nc4c(cnn4-c4ccccc4)c3=O)cc2)cc1,50.6% (inactive)
12,COc1ccc(-c2cc(-c3cc(C(=O)c4ccccc4)n4ccc(C)cc34)nc(N)c2C#N)cc1,45.2% (inactive)
13,C[C@H]1[C@H](C)CC[C@]2(COC(=O)CCC(=O)NCC#CCN3CCNCC3)CC[C@]3(C)C(=CC[C@@H]4[C@@]5(C)CCCNC(C)(C)[C@@H]5CC[C@]43C)[C@H]12,28.1% (inactive)
14,O=c1[nH]c2ccc(Cl)cc2cc1CSc1ccc(Nc2nccc(-c3ccc(Cl)cc3)n2)cc1,105% (inactive)
15,COc1ccc(-c2cc(C(=O)N=Nc3c(O)[nH]c4ccccc34)c3ccccc3n2)cc1,4.82% (active)
16,COc1ccc(-c2nc(S(=O)(=O)c3ccc(C)cc3)c(S(=O)(=O)CC(=O)N(C)Cc3ccccc3)o2)cc1,78.5% (inactive)
17,COc1ccc(C(C)=C(c2ccc(OCCCN(C)C)cc2)c2ccc(OCCCN(C)C)cc2)cc1,-85.2% (active)
18,COc1cc2c3c(n(CCCNCCO)c(=O)c2cc1OC)-c1nc2c(cc1C3=O)OCO2,-8.95% (active)
19,c1ccc(C(=C(c2ccc(OCCN3CCCCC3)cc2)c2ccc(OCCN3CCCCC3)cc2)C2CCCC2)cc1,-63.8% (active)
20,O=C(CSc1nnc(-c2c[nH]c3ccccc23)n1-c1ccccc1)Nc1ccc(C(=O)/C=C/c2ccc(Cl)cc2)cc1,65.3% (inactive)
21,COc1cnc2c(c1)C(=O)c1c-2n(CCCNC(C)C)c(=O)c2cc(OC)c(OC)cc12,13.3% (inactive)
22,COc1ccc(NC(=O)CSc2nnc(-c3ccc4nc(-c5ccc(Cl)cc5)[nH]c4c3)o2)cc1,26.1% (inactive)
23,CN(CCO)c1oc(-c2ccccc2)nc1[P+](c1ccccc1)(c1ccccc1)c1ccccc1,-13.8% (active)
24,CN1CCc2c(sc3ncnc(N/N=C/c4ccc5ccccc5c4)c23)C1,53.9% (inactive)
